One assay deals with Albumin (Bos taurus) (UniProt P02769). Nature of the assay: bovine serum albumin binders on microarray, profiling panel, artefact control for SMM control protein annotation, biochemical, small-molecule microarray, Alexa647 label, 635/667 nm fluorescence (AID 1118).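 Note: score merges 667 nm emission intensity and signal-to-noise per printed compound spot.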 The note with it: BSA-A647 binding, fluorescence 635 nm, higher = more signal.
The nature of assay [1]: small-molecule microarray binders of probe aXIP, primary screen, biochemical, NeuroSMM set, 635/667 nm fluorescence (AID 1119).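 Note: probe is the protein aXip251-270 applied at 1 µg/mL to compound-printed slides; binding of probe to printed compounds measured as 667 nm fluorescence plus signal to noise.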 The note with it: higher = more signal, called active from +8 up or from −8 down.
Assay [2] in a line: small-molecule binders of probe aNOTCH3, primary screen, biochemical, small-molecule microarray, 635/667 nm fluorescence (AID 1120).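 Note: probe is a biotin-tagged antibody raised against NOTCH3 rather than NOTCH3 protein; score merges spot fluorescence near 667 nm with spot signal to noise.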 Particulars: higher = more signal.
Assay [3] is described as follows: small-molecule binders of probe aNOTCH2, primary screen, biochemical, small-molecule microarray, 635/667 nm fluorescence (AID 1121).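 Note: score merges feature fluorescence read at 667 nm with its signal to noise.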 Particulars: higher = more signal.
In assay [4] the target is Carbonic anhydrase 2 (Homo sapiens) (UniProt P00918). Nature of the assay: CAII small-molecule binders, profiling panel, biochemical, small-molecule microarray, Alexa647-labelled CAII (AID 1122). Particulars: CAII-A647 binding fluorescence, higher = more signal.
Assay [5] can be described thus: COS7 lysate on small-molecule microarray, probe aHis, 635 nm (AID 1123).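 Note: z-score combines 667nm fluorescence intensity with signal-to-noise per printed compound spot.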 Particulars: COS7 cell lysate, fluorescence, higher = more signal.
Assay [6] can be described thus: compound binding in COS7 lysate, probe aLAP1, primary screen, cell lysate, small-molecule microarray (AID 1124).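 Note: lysate comes from COS7 cells expressing LAP1 and is applied at 0.3 µg/mL; score merges spot fluorescence near 667 nm with signal-to-noise over triplicate slides.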 Particulars: probe aLAP1, fluorescence, higher = more signal.
The test system of another assay is Sam68 (KHDRBS1). In words: Sam68 small-molecule binders, primary screen, biochemical, small-molecule microarray, 635 nm fluorescence (AID 1125).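 Note: score merges 667 nm channel intensity with signal to noise over triplicate slides.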 Particulars: small-molecule microarray binding, higher = more signal.
The subject of assay [7] is Chordin-like protein 2 (CHRDL2). Nature of the assay: CHRDL2 small-molecule binders, primary screen, biochemical, small-molecule microarray, 635 nm fluorescence (AID 1126).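 Note: printed compound slides probed with Chrdl2 protein at 4 µg/mL for 1 h at 4 C; score merges 667 nm emission intensity with signal to noise over three replicate slides.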 Particulars: small-molecule microarray binding, fluorescence 635 nm; higher = more signal.
In assay [8] the target is Concanavalin-A (Canavalia ensiformis) (UniProt P02866). Nature of the assay: ConA small-molecule binders, primary screen, artefact control for SMM control protein annotation, biochemical, small-molecule microarray, Alexa647 label, 635 nm (AID 1127).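 Note: z combines 667 nm emission intensity with signal-to-noise across three replicate slides.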 Particulars: ConA-A647 binding fluorescence, higher = more signal.
Assay [9] can be described thus: anti-His antibody binders, primary screen, artefact control for SMM control protein annotation, biochemical, small-molecule microarray, 635 nm fluorescence (AID 1128).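 Note: score merges feature fluorescence with signal-to-noise for each printed compound spot.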 Particulars: anti-His Alexa647 antibody binding, higher = more signal.
For assay [10], the system named is Human papillomavirus type 1a E7 protein (residues 1-88). Nature of the assay: HPV1a E7 small-molecule binders, primary screen, biochemical, small-molecule microarray, residues 1-88, 635 nm (AID 1129). Particulars: small-molecule microarray binding, fluorescence 635 nm; higher = more signal.
The target in assay [11] is Focal adhesion kinase 1 (Homo sapiens) (UniProt Q05397). In words: small-molecule microarray binders of FAK, primary screen, biochemical, 635/667 nm fluorescence, BSA, DTT (AID 1130).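 Note: composite of spot emission at 667 nm and signal to noise over triplicate slides.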 Particulars: PTK2 binding, 635 nm fluorescence, higher = more signal.
Assay [12] deals with Fibrinogen (Alexa647-labelled). In words: fibrinogen binders on compound microarrays, profiling panel, artefact control for SMM control-protein annotation, biochemical, small-molecule microarray, 635/667 nm fluorescence (AID 1131).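 Note: z-score merges 667 nm fluorescence with per-spot signal-to-noise over triplicate slides.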 The note with it: fibrinogen-A647 binding fluorescence, higher = more signal.
The target in assay [13] is Follistatin (Homo sapiens) (UniProt P19883). In words: follistatin binders on small-molecule microarrays, primary screen, biochemical, small-molecule microarray, 635/667 nm fluorescence (AID 1132). Particulars: FST binding, 635 nm fluorescence, higher = more signal.
Assay [14] has as its target Fibroblast growth factor 2 (Homo sapiens) (UniProt P09038). In words: FGF2 binders on small-molecule microarrays, primary screen, biochemical, small-molecule microarray, 635/667 nm fluorescence (AID 1133). The note with it: small-molecule microarray binding, FGF2, fluorescence 635/667; higher = more signal.
The nature of assay [15]: mitochondrial membrane potential change in A549 cells, profiling panel, cell-based, JC-1 fluorescence, basal, 24 h, 100 nL (AID 1138).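 Note: A549 lung adenocarcinoma cells under basal conditions with no added stimulus; test concentration not given here.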 Particulars: higher = more signal.
In a further assay the test system is Lefty1. Nature of the assay: Lefty1 binders on small-molecule microarrays, primary screen, biochemical, small-molecule microarray, 635/667 nm fluorescence (AID 1139). The note with it: small-molecule microarray binding, fluorescence 635/667; higher = more signal.
In assay [16] the test system is wheat germ agglutinin (Triticum aestivum), Alexa647-labelled. In words: wheat germ agglutinin binders on compound microarrays, profiling panel, artefact control for SMM control-protein annotation, biochemical, small-molecule microarray, 635/667 nm fluorescence (AID 1140).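 Note: score merges 667 nm feature emission with signal to noise over triplicate slides.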 The note with it: WGA-A647 binding, 635 nm fluorescence, higher = more signal.
Assay [17] addresses Luciferin 4-monooxygenase (Photinus pyralis) (UniProt P08659). In words: firefly luciferase enzyme inhibitors, primary screen, biochemical, luminescence, purified enzyme, 2006 set (AID 1141).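 Note: cell-free assay with purified firefly luciferase at 100 ng per well in PBS; test concentration not given here.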 The note with it: SteadyGlo luminescence, 30 min, higher = more signal, called active from +8 up or from −8 down.

Activity calls are given as the source filed them.

Follistatin (Homo sapiens), sequence (P19883 whole entry, looked up): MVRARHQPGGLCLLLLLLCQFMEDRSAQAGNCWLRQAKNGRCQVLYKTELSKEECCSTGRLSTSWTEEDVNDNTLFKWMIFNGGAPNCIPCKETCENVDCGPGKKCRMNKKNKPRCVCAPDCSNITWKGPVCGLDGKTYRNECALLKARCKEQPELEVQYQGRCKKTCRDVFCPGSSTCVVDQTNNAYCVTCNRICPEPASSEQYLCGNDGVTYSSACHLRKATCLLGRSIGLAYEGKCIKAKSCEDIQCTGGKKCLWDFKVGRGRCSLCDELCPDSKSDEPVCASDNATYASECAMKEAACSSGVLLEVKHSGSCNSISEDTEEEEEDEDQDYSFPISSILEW
Concanavalin-A (Canavalia ensiformis), sequence (P02866 whole entry, looked up): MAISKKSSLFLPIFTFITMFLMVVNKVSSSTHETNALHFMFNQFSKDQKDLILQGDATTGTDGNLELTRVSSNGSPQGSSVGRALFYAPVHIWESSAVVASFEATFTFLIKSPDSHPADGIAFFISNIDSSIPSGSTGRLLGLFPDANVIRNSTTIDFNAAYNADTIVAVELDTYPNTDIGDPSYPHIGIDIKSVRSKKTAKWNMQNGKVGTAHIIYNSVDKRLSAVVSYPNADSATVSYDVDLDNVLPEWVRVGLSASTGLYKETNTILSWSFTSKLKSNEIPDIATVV
Luciferin 4-monooxygenase (Photinus pyralis), sequence (P08659 whole entry, looked up): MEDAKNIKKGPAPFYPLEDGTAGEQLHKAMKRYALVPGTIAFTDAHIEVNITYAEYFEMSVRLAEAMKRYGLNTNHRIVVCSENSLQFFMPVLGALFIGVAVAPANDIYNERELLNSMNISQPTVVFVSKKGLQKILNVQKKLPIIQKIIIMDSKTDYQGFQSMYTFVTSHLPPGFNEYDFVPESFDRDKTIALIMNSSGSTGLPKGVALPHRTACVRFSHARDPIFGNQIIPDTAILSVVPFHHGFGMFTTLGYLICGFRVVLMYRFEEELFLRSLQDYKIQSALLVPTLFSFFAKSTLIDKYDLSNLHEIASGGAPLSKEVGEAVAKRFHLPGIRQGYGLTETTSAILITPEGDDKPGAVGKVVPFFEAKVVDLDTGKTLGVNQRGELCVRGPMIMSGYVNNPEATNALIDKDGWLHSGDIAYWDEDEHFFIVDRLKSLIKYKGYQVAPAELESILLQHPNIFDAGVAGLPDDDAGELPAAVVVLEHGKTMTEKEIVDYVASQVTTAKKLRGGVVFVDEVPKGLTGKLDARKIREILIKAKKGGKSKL
Albumin (Bos taurus), sequence (P02769 whole entry, looked up): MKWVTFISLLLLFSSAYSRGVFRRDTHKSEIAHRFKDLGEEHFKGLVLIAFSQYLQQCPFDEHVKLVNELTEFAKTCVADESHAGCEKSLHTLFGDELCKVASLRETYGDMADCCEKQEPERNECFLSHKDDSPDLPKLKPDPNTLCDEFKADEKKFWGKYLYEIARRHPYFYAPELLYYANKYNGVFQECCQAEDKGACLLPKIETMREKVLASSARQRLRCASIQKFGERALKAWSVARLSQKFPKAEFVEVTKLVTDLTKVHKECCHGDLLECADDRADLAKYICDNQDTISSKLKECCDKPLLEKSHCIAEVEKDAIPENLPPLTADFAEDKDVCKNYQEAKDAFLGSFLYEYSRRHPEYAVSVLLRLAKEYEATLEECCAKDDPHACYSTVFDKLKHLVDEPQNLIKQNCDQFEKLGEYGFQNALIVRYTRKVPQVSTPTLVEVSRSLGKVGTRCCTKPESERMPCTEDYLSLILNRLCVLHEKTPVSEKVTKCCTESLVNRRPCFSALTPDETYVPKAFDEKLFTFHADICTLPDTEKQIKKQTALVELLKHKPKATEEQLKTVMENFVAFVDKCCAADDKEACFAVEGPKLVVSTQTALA
Focal adhesion kinase 1 (Homo sapiens), sequence (Q05397 whole entry, looked up): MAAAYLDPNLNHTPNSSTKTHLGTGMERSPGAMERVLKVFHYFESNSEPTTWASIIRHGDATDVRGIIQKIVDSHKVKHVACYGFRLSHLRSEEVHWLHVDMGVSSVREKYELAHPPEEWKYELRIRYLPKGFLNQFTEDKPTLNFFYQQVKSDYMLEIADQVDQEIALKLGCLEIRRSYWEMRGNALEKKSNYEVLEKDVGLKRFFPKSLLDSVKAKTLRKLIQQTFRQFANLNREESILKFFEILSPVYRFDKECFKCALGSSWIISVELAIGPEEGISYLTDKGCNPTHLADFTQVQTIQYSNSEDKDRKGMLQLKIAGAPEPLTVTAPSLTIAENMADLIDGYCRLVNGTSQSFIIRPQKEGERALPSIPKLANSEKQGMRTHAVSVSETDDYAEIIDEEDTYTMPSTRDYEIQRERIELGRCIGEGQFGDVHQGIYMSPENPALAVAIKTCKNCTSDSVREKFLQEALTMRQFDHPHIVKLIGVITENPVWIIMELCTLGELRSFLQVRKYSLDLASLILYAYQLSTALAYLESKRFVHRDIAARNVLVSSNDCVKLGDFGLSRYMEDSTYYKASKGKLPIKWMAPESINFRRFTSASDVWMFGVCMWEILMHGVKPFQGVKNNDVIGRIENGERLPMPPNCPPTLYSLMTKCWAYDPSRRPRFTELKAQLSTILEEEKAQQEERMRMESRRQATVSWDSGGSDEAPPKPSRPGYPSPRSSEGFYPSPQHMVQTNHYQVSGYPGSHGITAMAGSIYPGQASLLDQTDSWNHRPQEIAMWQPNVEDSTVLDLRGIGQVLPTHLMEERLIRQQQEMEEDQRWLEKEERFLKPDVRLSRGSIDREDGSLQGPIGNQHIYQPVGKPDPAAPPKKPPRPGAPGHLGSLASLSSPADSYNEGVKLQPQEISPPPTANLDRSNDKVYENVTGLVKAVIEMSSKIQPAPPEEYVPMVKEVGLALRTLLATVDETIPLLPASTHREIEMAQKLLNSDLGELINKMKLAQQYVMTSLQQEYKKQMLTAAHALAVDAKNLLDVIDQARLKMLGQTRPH
Fibroblast growth factor 2 (Homo sapiens), sequence (P09038 whole entry, looked up): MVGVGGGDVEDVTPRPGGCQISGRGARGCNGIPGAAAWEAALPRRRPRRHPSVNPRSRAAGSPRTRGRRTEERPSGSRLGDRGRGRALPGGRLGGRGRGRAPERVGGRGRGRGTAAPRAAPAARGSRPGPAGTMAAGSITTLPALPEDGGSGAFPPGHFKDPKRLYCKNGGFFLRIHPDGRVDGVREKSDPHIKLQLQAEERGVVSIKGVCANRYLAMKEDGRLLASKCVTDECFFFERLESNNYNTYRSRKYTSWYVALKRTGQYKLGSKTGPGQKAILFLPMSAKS

Consider `O=C1C2C=CC(C(O)c3cccs3)N(Nc3ccccc3F)C2C(=O)N1c1ccccc1` (stereo not given), for which the composite z-score in the assay with Albumin (Bos taurus) is 0.512; in [2] it was -0.0728; in assay [3], -0.181; in assay [4] it was 0.419; in assay [5], 1.55; in assay [6], 0.118. For the same molecule, the composite z-score was 0.794 with Sam68 (KHDRBS1); -0.399 in [7]; 0.653 in assay [8]; 1.29 in [9]; 1.09 in assay [10]; 0.961 in assay [11]. The composite z-score in assay [12] was 0.916; in [13], 0.414; in [14], -0.282; with Lefty1, -0.0918; in [16], 0.127. In addition, in [1], the composite Z-score was -0.413 (inactive). Also, the z-score in assay [15] was -0.265; in assay [17], 1.71 (inactive).
On to `C=CCC(OC(C)=O)[C@@H]1[C@@H](N(Cc2ccc(-c3cccc(C(F)(F)F)c3)o2)C(=O)c2ccc(C)cc2)c2cc(OCCCO)ccc2N1C(=O)c1ccc(-c2ccccc2)cc1` (stereo not given in full), for which the composite z-score was -0.405 in the assay with Albumin (Bos taurus); 0.0026 in assay [2]; -0.115 in assay [3]; 0.376 in [4]; -0.0056 in assay [5]; -0.0012 in assay [6]. For the same molecule, the composite z-score in the assay with Sam68 (KHDRBS1) is -0.597; in [7], 0.031; in assay [8], 0.854; in assay [9], -0.488; in [10], -0.626; in assay [11], 0.134. Further, the composite z-score was -0.238 in assay [12]; 0.65 in assay [13]; 0.0875 in assay [14]; 0.899 in the assay with Lefty1; 0.639 in assay [16]. Besides, the composite Z-score in assay [1] was 0.244 (inactive). The figures for the z-score in [15] and in assay [17] were 2.31 and -1.4 (inactive), respectively.
With `C=C(COC)/C(=C/C[C@H](OC(=O)c1ccncc1)c1cccc(OCCO)c1)c1cc(C(=O)OC)ccc1OC`, the composite z-score with Albumin (Bos taurus) is 0.374; in assay [2], -0.0006; in assay [3], -0.146; in assay [4], 0.697; in assay [5] it was 0.75; in [6], 0.343. For the same molecule, the composite z-score with Sam68 (KHDRBS1) is 0.908; in assay [7], -0.386; in assay [8], -0.163; in [9] it was 0.844; in assay [10] it was 1.1; in assay [11], 0.381. Also, the composite z-score in [12] was 0.317; in [13], 0.127; in assay [14], 0.245; in the assay on Lefty1, 0.819; in [16], 0.0332. The composite Z-score in assay [1] was 0.415 (inactive). Further, the z-score was 1.48 in [15] and -1.04 (inactive) in assay [17].
On to `C=CCOC(=O)[C@@H]1[C@H]2C(=O)O[C@H](c3ccccc3)[C@H](c3ccccc3)N2[C@H](c2ccc(OCCOC(=O)[C@@H]3C[C@@H]4C(=O)N[C@@H](Cc5ccccc5)C(=O)N4[C@@H]3c3cccc(OCCO)c3)cc2)[C@@]12C(=O)Nc1ccc(I)cc12`, for which the composite z-score with Albumin (Bos taurus) was -0.912; in assay [2] it was -0.0328; in [3], -0.0389; in assay [4], 0.537; in assay [5] it was 1.1; in [6], 0.283. Besides, the composite z-score in the assay with Sam68 (KHDRBS1) was determined as 1.31; in assay [7], 1.11; in assay [8], 0.795; in assay [9], 0.351; in assay [10] it was 0.675; in assay [11] it was 0.184. Further, the composite z-score was 0.199 in [12]; 1.33 in assay [13]; 1.55 in assay [14]; 0.951 in the assay on Lefty1; 0.181 in assay [16]. Moreover, the composite Z-score in assay [1] was -0.292 (inactive). Besides, the z-score in [15] is -0.917; in [17], 0.152 (inactive).
In the case of `O=C1[C@]2(CO)C=C(Br)[C@@H](C[C@@H]2c2ccccc2)[C@@]12CO2`, the composite z-score was -0.102 in the assay with Albumin (Bos taurus); -0.0763 in [2]; -0.16 in assay [3]; 0.129 in [4]; -0.307 in assay [5]; -0.139 in assay [6]. The composite z-score with Sam68 (KHDRBS1) is -0.566; in [7], 0.0616; in assay [8], 0.195; in [9], 0.123; in assay [10], -0.769; in assay [11], -0.0687. In addition, the composite z-score in [12] was found to be 0.262; in assay [13] it was 0.518; in assay [14], 0.118; in the assay with Lefty1, 0.748; in assay [16], 0.492. Further, the composite Z-score in assay [1] was 0.689 (inactive). The z-score was 0.116 in assay [15] and 0.969 (inactive) in assay [17].

Values taken from PubChem BioAssay.
